Compounds with a hit are over-represented: about 6.2% of the library has one in this group of screens.
MARV entry inh – qHTS for inhibitors of binding or entry into cells for Marburg Virus. Marburg virus pseudotyped entry inhibition, cell reporter. Potency, µM (top dose mostly 37.8 µM), hits mostly inhibitors. 1.8% of 300,000 active. AID 540276, 2011; calls by dose curve; tested in HEK293 cells
HCMV inh – qHTS Assay for inhibitors of the human cytomegalovirus (HCMV). activity change, negative = inhibition, % at 57.5 µM. AID 1259415, 2018. 4.5% of 410,000 active. HFF cells, HCMV-luciferase reporter, 72 h; stronger effect = lower value; in the data active = activity change below about -60%; inconclusive = no clear call, values can overlap the other calls; inactive = above about -39%
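Compounds were evaluated in HFFs infected with an HCMV luciferase reporter virus (MOI 1 PFU/cell). Luciferase in lysates collected 72 h post infection served as the replication measure.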
LASV entry inh – qHTS for Inhibitors of binding or entry into cells for Lassa Virus | AID 540256, 2011 | 1.2% of 300,000 active | Potency, µM (series often up to 37.9 µM), most hits filed as inhibitors | Lassa virus pseudotype entry inhibition, cell reporter; calls by dose curve; tested in HEK293 cells; note: nearly all actives have a fitted effect of over 50% in size
FMDV antiviral – High Throughput Screening for Foot and Mouth Disease Virus Antivirals; FMDV antiviral cell-based qHTS; Potency, µM (doses to about 57.9 µM), hits mostly inhibitors; 1.2% of 410,000 active; AID 1159524, 2015; calls by dose curve; tested in HEK293T cells; note: read-out not given here; nearly all actives have a fitted effect of over 45% in size
Hits are given with their value; 0 = inactive; ? = inconclusive; - = not tested or not shown; + = active, no number; ! = a repeat was not active.

SMILES | MARV entry inh | HCMV inh | LASV entry inh | FMDV antiviral
CCn1c2ccccc2c2cc(/C=N/NC(=O)c3ccc(O)cc3)ccc21 | 7.1µM | 0 | 5µM | 0
O=C(C=Cc1ccc2c(c1)OCO2)c1ccc(F)cc1 | 0 | - | - | -
CCc1ccccc1NC(=O)N1CCc2c([nH]c3ccccc23)C1c1ccc(C)cc1 (stereo not given) | ? | ? | ? | 0
CCOc1ccc(C(C(=O)NCC2CCCO2)N(Cc2cccc(OC)c2)C(=O)c2snc(C(N)=O)c2N)cc1 (stereo not given) | ? | 0 | - | 0
Cc1cccc2sc(NNC(=O)c3ccc(S(=O)(=O)N4CCCC(C)C4)cc3)nc12 (stereo not given) | ? | -71.7 | ? | 10µM
COc1cc(Cl)cc(/C=N\NC(=O)c2ccc3c(c2)OCO3)c1O | - | -60.4 | - | 0
Cc1ccc(-n2ncc(C(=O)NCCN3CCC(Cc4ccccc4)CC3)c2C2CCN(C(=O)OC(C)(C)C)CC2)cc1 | - | + | ? | 0
N/C(CCS(=O)(=O)c1ccc(Cl)cc1)=N\OC(=O)c1ccccc1C(F)(F)F | ? | 0 | 22.4µM | 0
CCCCCCN1C[C@H](O)[C@@H](n2cc(-c3ccc(F)cc3)nn2)C[C@H]1c1ccc(C)cc1 | - | - | 25µM | -
Fc1ccccc1N1CCN(c2ncnc3c2nc2n3CCCC2)CC1 | - | -63.3 | 0 | ?
C=C(C)CNC(=S)N/N=C(\C)c1ccc(OC)cc1 | ? | -70 | ? | 0
O=C1Nc2ccccc2/C1=C/c1cccnc1 | ? | 0 | ? | 0
O=C1c2ccccc2-c2n[nH]c(=O)c3ccc(N4CCCCC4)c1c23 | 0 | -62 | 0 | ?
CC1=CC(C)(C)N(S(=O)(=O)c2ccc(C)cc2)c2ccc(C)cc21 | ? | -73.8 | 0 | -
CC(=O)Nc1cccc(NC(=O)c2cccc(S(=O)(=O)N3CCN(Cc4ccccc4)CC3)c2)c1 | 0 | 0 | 0 | 0
COc1cc(C2C(C#N)=C(N)Oc3cc(N(C)C)ccc32)cc2c1OCO2 (stereo not given) | ? | -77.7 | 0.517µM | 0
CC(=O)NC(c1cc(Cl)c2ccccc2c1O)C(C)C (stereo not given) | - | 0 | - | 0
CCNC(=S)Nc1ccc(N(c2ccccc2)C(C)C)cc1 | 0 | 0 | 0 | 0
COc1ccc(-c2n[nH]c(C)c2-c2cscn2)c(O)c1 | - | ? | - | 0
Cc1csc(NC(=O)CSc2ncc(-c3ccccc3)[nH]2)n1 | 0 | -98.4 | 0 | 0
O=S1(=O)N[C@H](Cc2ccccc2)COc2cccc(NCCO)c21 | - | 0 | - | -
Cc1ccc(CNC(=O)c2ccc(-n3c(C)cc4c3CCCC4)cc2)cc1 | - | 0 | ? | 0
Cc1cc(C(=O)Nc2cnn(C(C)(C)C(=O)NCc3ccco3)c2)c(C)o1 | - | 0 | - | -
Cc1cc(O)c(C(=O)/C=C/c2ccccc2Br)c(=O)o1 | 0 | -87 | ? | 11µM
COc1ccc(N2CCN(C(=O)CSCc3ccc(C)cc3)CC2)cc1 | - | 0 | ? | 0
SMILES | MARV entry inh | HCMV inh | LASV entry inh | FMDV antiviral
O=C1OCC2=C1C(c1ccc3c(c1)OCO3)c1cc3c(cc1O2)OCO3 (stereo not given) | 0 | 0 | ? | 0
CCN(Cc1ccccc1)S(=O)(=O)c1ccc(C(=O)N2CCN(c3nc4ccccc4s3)CC2)cc1 | ? | -66.5 | 0 | 10µM
Cc1ccc2nsnc2c1S(=O)(=O)N(Cc1ccco1)Cc1cc2ccc(C)c(C)c2[nH]c1=O | 1.58µM | -85.3 | ? | 0
COc1cc(/C=C/C(=O)OCC(=O)c2c(N)n(C)c(=O)n(C)c2=O)ccc1O | 0 | 0 | 0 | 0
N#Cc1ccc(NC(=O)c2cc(-c3cccc(Cl)c3)on2)cc1 | ? | 0 | 0 | 0
Cc1ccccc1C(=O)NNC(=O)CCc1ccccc1 | 0 | 0 | 0 | 0
COc1cc2c(c(OC)c1OC)-c1ccc(NC(=O)c3ccccc3)c(=O)cc1[C@@H](NC(C)=O)CC2 | 0 | -88 | 0 | 0
CC(C)c1nnc(N2C(=O)c3oc4ccccc4c(=O)c3C2c2ccccc2F)s1 (stereo not given) | 0 | 0 | 0 | 0
O=C1NC2C(O)C(O)C(O)C(O)C2c2cc3c(c(O)c21)OCO3 (stereo not given) | ? | -97.7 | 0.141µM | ?
COc1ccc(C)cc1NC(=O)Cn1c(=O)ccc2cc(S(=O)(=O)N3CCC(C)CC3)ccc21 | - | -114 | 0 | 0
CCOc1ccc(S(=O)(=O)Nc2cc(OC)ccc2OC)cc1 | ? | -63.7 | ? | 0
COc1ccccc1Cc1c(-c2ccc(F)cc2)nc2c3ccccc3ccn12 | - | 0 | - | -
O=C(NC1CCCCC1)C(c1ccccc1F)N(C(=O)c1csnn1)C1CCCC1 (stereo not given) | ? | -60.2 | 0 | 0
CCOC(=O)N1CCN(Cc2nc3cc([N+](=O)[O-])ccc3n2CC)CC1 | - | 0 | - | 0
COc1cc(/C=C/c2nc(C#N)c(NC(C)c3ccccc3)o2)cc(OC)c1OC (stereo not given) | ? | 0 | ? | 0
Cc1nn(-c2nc3ccccc3[nH]2)c(=O)c2ccccc12 | ? | -90.5 | ? | 0.794µM
COc1ccc(CN(C)C(C)C(=O)Nc2ccc([N+](=O)[O-])cc2Cl)cc1OC (stereo not given) | ? | 0 | ? | ?
COc1ccc(SCCc2nnc(-c3ccccc3)o2)cc1 | - | -98 | - | 0
CCN(CC)CCCN(C(=O)c1ccc(OC)cc1)c1nc(-c2ccc(OC)cc2)cs1 | ? | -63 | ? | 0
O=[N+]([O-])c1ccc(/C=N/n2c(CO)nc3ccccc32)s1 | ? | -69 | 0 | 0
Clc1ccc2[nH]c3c(NCC4CCCO4)ncnc3c2c1 (stereo not given) | 0 | -65.1 | - | -
Cn1c(SCC(=O)N2CC(=O)Nc3ccccc32)nc2ccccc2c1=O | - | 0 | - | 0
O=C(Cn1c(Cn2c(-c3cnccn3)nc3ccccc32)nc2ccccc21)c1ccc(OC(F)(F)F)cc1 | - | 0 | - | 0
CCN(CC)S(=O)(=O)c1ccc(N2CCOCC2)c(NC(=O)c2ccc(F)cc2)c1 | 0 | 0 | 0 | 0
c1ccc(CCc2nnc3n2CCN(Cc2ccc4ccccc4n2)CC3)cc1 | - | - | - | 0
SMILES | MARV entry inh | HCMV inh | LASV entry inh | FMDV antiviral
CCSc1nnc(-c2ccc(Cl)cc2Cl)o1 | 0 | 0 | ? | 0
C[C@H](N)C(=O)O | - | - | - | 0
O=C(CNC(=O)c1ccccc1F)N/N=C/c1cc(Br)ccc1OC(=O)/C=C/c1ccco1 | ? | -83 | ? | 0
CCOC(=O)C1=C(C)N=C2S[C@H](C)C(=O)N2[C@@H]1c1ccc(OC(C)=O)c(OC)c1 | 0 | - | - | -
COc1ccc(C(=O)COC(=O)c2cc(-c3cccs3)nc3ccccc23)cc1 | 0 | 0 | 11µM | 0
COc1ccc(C(=O)O/N=C/c2c(C(F)(F)F)nn(C)c2SCc2ccccc2Cl)cc1 | ? | -82.1 | ? | 0
COc1ccc(NC(=S)Nc2ccc(C)c(S(=O)(=O)N3CCCCC3)c2)cc1 | 15µM | - | 0 | -
C(=N\Nc1nncc2ccccc12)/c1ccccc1 | 0 | 0 | ? | 0
COc1cccc(NC(=O)CSc2ccc(-c3sc(C)nc3C)nn2)c1 | ? | 0 | ? | 32µM
CCCn1nnc(NC(=O)/C=C/c2ccccc2)n1 | 0 | 0 | 0 | 0
CCOC(=O)c1ccc(N2C(=O)c3n[nH]c(-c4ccco4)c3C2c2ccc([N+](=O)[O-])cc2)cc1 (stereo not given) | ? | 0 | 23.1µM | ?
CS(=O)(=O)N1CCc2cc(-c3csc(NC(=O)Cc4ccccc4)n3)ccc21 | 7.3µM | -97.7 | ? | -
Cc1nnc(N2CCCC(C(=O)NCc3ccccc3F)C2)c2nn(-c3ccccc3)c(C)c12 (stereo not given) | - | 0 | - | 0
Cc1oc(-c2ccccc2NC(=O)C2CCCO2)nc1CNC(=O)c1[nH]c2c(C)ccc(C)c2c1C (stereo not given) | - | - | - | 0
CN1CCN(C2Cc3ccccc3Sc3ccc(Cl)cc32)CC1 (stereo not given) | 16µM | 0 | 10µM | ?

Screens: PubChem BioAssay, National Center for Advancing Translational Sciences (NCATS)
